# Measured values: PubChem BioAssay (NCI)
# The panel holds about 79,000 compounds, 15% with a hit somewhere; the sample as a whole holds those more often. Values without a mark were called inactive. Active and inactive are the calls of the source. No stated cut-off is given here; in the data, active means growth inhibition above about 70%; inactive means the rest.
# Experiments:
# [1] = NCI Yeast Anticancer Drug Screen. Data for the rad50 strain (AID 155);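 further: 0% = growth of vehicle-only cultures of the same strain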; conditions: S. cerevisiae rad50 strain growth inhibition; at 50.0 µM; stronger effect = higher value
# In short: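 A DNA repair-deficient yeast mutant serves as the test organism; compound-induced growth inhibition is calculated against vehicle-treated cells.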
# [2] = NCI Yeast Anticancer Drug Screen. Data for the mec2-1 strain (AID 157); conditions: S. cerevisiae mec2-1 strain, at 50.0 µM, stronger effect = higher value
# In short: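 Cells of the genetically defined mec2-1 yeast strain are incubated with test compound. Inhibition of growth is calculated against vehicle-treated controls.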
# [3] = NCI Yeast Anticancer Drug Screen. Data for the sgs1 mgt1 strain (AID 161);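 further: 0% = growth of cultures given vehicle only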; conditions: S. cerevisiae sgs1 mgt1 strain, at 50.0 µM, stronger effect = higher value
# In short: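 Genetically altered yeast, compound exposure, growth inhibition relative to vehicle.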
# [4] = NCI Yeast Anticancer Drug Screen. Data for the cln2 rad14 strain (AID 165);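 further: 0% = growth equal to vehicle treated cultures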; conditions: S. cerevisiae cln2 rad14 strain, at 50.0 µM, stronger effect = higher value
# In short: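 The screen exposed genetically defined yeast (cln2 rad14) to test compounds and scored growth inhibition relative to vehicle-treated controls.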
# [5] = NCI Yeast Anticancer Drug Screen. Data for the bub3 strain (AID 167); conditions: S. cerevisiae bub3 mutant strain, at 50.0 µM, stronger effect = higher value
# In short: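 Inhibition values come from growth of compound-treated mutant yeast normalised to vehicle-treated controls.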
# [6] = NCI Yeast Anticancer Drug Screen. Data for the mlh1 rad18 strain (AID 175); conditions: S. cerevisiae mlh1 rad18 strain growth inhibition; at 50.0 µM; stronger effect = higher value
# In short: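 Compound-treated yeast growth, normalised to vehicle controls. Strain bears defined DNA repair mutations.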
Structure (SMILES),growth inhibition [1] [%],growth inhibition [2] [%],growth inhibition [3] [%],growth inhibition [4] [%],growth inhibition [5] [%],growth inhibition [6]
CCN(CC)CCOC(=O)c1ccc(N=Nc2ccc(O)cc2)cc1,7.25,-0.8,-17.9,-6.25,1,-5.7%
CCOC(=O)COc1ccc2c(C)cc(=O)oc2c1[N+](=O)[O-],11.4,-6.85,2.1,6.95,6.6,35.5%
Cc1ccc(CNC(=O)C2CCCCC2C(=O)O)cc1 (stereo not given),6.65,21.7,6.95,10.4,27.9,-16.1%
CCCCCCCCCCCCOC(=O)CSC#N,-5.65,-38,-31.9,-67.5,-39.6,-14.1%
CC1OC(OC2C(OC(=O)[C@]34CCC(C)(C)C[C@H]3C3=CC[C@@H]5[C@@]6(C)CC[C@H](OC7OC(C(=O)O)C(O)C(OC8OCC(O)C(O)C8O)C7O)C(C)(C)[C@@H]6CC[C@@]5(C)[C@]3(C)CC4)OCC(O)C2O)C(O)C(OC2OCC(O)C(O)C2O)C1OC1OCC(O)C(OC2OCC(O)C(O)C2O)C1O (stereo not given in full),17.1,21.2,19.6,31.2,38.4,29.8%
O=C1CCC([N+](=O)[O-])C(c2ccccc2Cl)N1 (stereo not given),10.7,-15.9,20.1,-0.9,29.7,20.5%
CN(Cc1nc2c(N)nc(N)nc2nc1N)c1ccc(C(=O)NC(CCC(=O)O)C(=O)O)cc1 (stereo not given),7.65,42.2,22.3,-7.4,-1.95,-26.1%
O=C1c2ccccc2C(=O)c2cc(C[n+]3ccccc3C3OCCO3)ccc21,19,7.2,42.2,15.8,-0.8,2.55%
CC(=O)OCC1OC(n2c(-c3ccccc3)c(N=Nc3ccccc3)c(C)c(C#N)c2=S)C(OC(C)=O)C(OC(C)=O)C1OC(C)=O (stereo not given),-14,-17.4,-20.2,11.5,2.55,9.75%
Cc1nn(C(=O)c2ccc(Cl)cc2)c2c1C(c1ccc(Cl)cc1)SC(N)=N2 (stereo not given),9.95,-21.2,31.4,-24.9,-19.4,12.9%
C=C(C)COc1ccc(/C=C/C(=O)OCC)cc1,9.8,-4,4.5,1.2,-6.25,-12.4%
CC[n+]1ccnc2ccccc21,-11.6,-8,-1.35,-7.9,11.6,14%
CN(C)CCCNc1cc[n+](C)c2cccc([N+](=O)[O-])c12,27.1,15.4,31.4,20.4,13.8,27.3%
C1=C(c2ccccc2)NC2=N[C@H]3CCCC[C@@H]3N2C1c1ccccc1 (stereo not given in full),18.9,10.4,22.8,-7.55,33.8,91.5% (active)
COC(=O)c1c(O)cc(OC)cc1OCc1ccccc1,10.7,-4.4,-4.8,27.6,31.4,2.95%
NCC(O)CSc1ccccc1 (stereo not given),-10.6,4.15,-6.85,-16.7,-1.3,-6.8%
C/C(=N\N=C(/C)c1ccc(-c2ccccc2)cc1)c1ccc(-c2ccccc2)cc1,1.2,-27.8,19.1,2.2,20.8,13.3%
CCOC(=O)c1ccc(CCCN)cc1,-17.8,-13.2,12.9,-28.2,-10,0.65%
CCOC(=O)NCC(Cl)(Cl)Cl,-4.6,0.25,-11.1,-51.4,6.6,-6.7%
O=C(OCC1OC(OC(=O)c2ccccc2)C(O)C1OC(=O)c1ccccc1)c1ccccc1 (stereo not given),45.2,15.7,19.3,38.2,35.7,49.5%

Structure (SMILES),growth inhibition [1] [%],growth inhibition [2] [%],growth inhibition [3] [%],growth inhibition [4] [%],growth inhibition [5] [%],growth inhibition [6]
CC(=O)Nc1nc(Cl)c2ncn(C3CCCO3)c2n1 (stereo not given),-13,-4,-9.35,-33.5,0.6,2.25%
O=[N+]([O-])c1cccc(N=C(c2ccccc2)N(O)c2ccccc2)c1,1.8,-19.2,0.85,31.9,10.9,15.8%
Cc1nc(-c2cccnc2)sc1C(=O)/C=C/c1cccc([N+](=O)[O-])c1,27.1,10.6,23.9,32.2,5.6,38.9%
CC(O)c1cccc(NC(=O)NC(C)(C)C)c1 (stereo not given),0.6,3.05,-5,-74,10.8,-6%
NC(=O)c1ccccc1NC(=O)C(=O)C(c1cnc2ccc([N+](=O)[O-])cc2n1)[N+](=O)[O-] (stereo not given),9.7,-1.1,19.6,12.9,5.85,28.8%
CC1(C)CC(N2CCN(C3CC(C)(C)NC(C)(C)C3)CC2)CC(C)(C)N1,-12.7,-19.6,-18.8,-8.3,-14.2,-29.6%
Cc1ccc(C(c2ccc(C)c(C)c2)C(O)C(O)C(O)CO)cc1C (stereo not given),20,-2.25,0.65,12.9,6.7,8.85%
CCN(CC)CCN(C)C(O)(C(=O)c1ccccc1)C1CCCC1 (stereo not given),8.9,15.2,2.3,-4.35,0.45,32%
C[N+]1(C(CO)Cc2c[nH]c3ccccc23)Cc2ccccc2C1 (stereo not given),10.6,14.6,-19.1,-8.35,-65.5,-5.7%
Cc1cc(Cl)c(=O)n(-c2ccc(Cl)cc2)n1,27.3,-4.6,9.45,4.7,15.3,44.9%
Cn1c(=O)c2ccccc2c2cc(Br)ccc21,41.1,6.05,4.15,-14.8,7.8,20.6%
COc1cc(=O)[nH]c(-c2ccccc2)c1OC,-3.55,3.95,9,-5.05,7.7,0.05%
c1ccc(-c2nc(-c3ccccn3)cc3ccccc23)cc1,-2.05,-17.6,10,2.8,5.4,18.8%
S=c1nc[nH]c2c1ncn2C1CCCC1,-2.25,-4.75,-4.55,-14.9,-0.3,-3.1%
Nc1nc(N)nc(-c2ccccc2NS(=O)(=O)c2ccc([N+](=O)[O-])cc2)n1,1.6,21.8,6.2,3.45,11.2,38.4%
CCOC(=O)/C(C#N)=C/C=C1C=CN(C)C=C1,8.95,-4.4,-1.4,-30.9,0.1,-10.1%
O=C(Nc1ccc(NC(=O)Nc2ccc(C3=NCCN3)cc2)cc1)Nc1ccc(C2=NCCN2)cc1,-7.7,7.15,7.65,-1.7,-21.1,-19.6%
Cc1cc(NC(=O)C(=O)Cc2cnc3ccccc3n2)c(S(=O)(=O)O)cc1Cl,1.45,12.8,-2.7,-23,-11.2,-7.8%
NC(=O)NC1CCCCCCC1,5.95,-14.9,1.05,-7.45,4.75,0.3%
O=C(NO)c1cc(O)c(O)c(O)c1,-14.5,1.75,-16.7,-11.6,-5.75,-25.4%
